Laboratory results as given in PubChem BioAssay (Tox21).
Records with an inconclusive call do not appear. Calls of active or inactive are those of the source. Unless noted, calls come from the whole dose curve.

Assays:
[1] = Nuclear factor erythroid 2-related factor 2/antioxidant responsive element (Nrf2/ARE) small molecule agonists: qHTS cell viability counter screen in human keratinocytes (AID 1919968; active = well fitted curve in the direction sought with a large enough effect in the repeat runs; an effect the other way counts as inactive or inconclusive; note: nearly all actives have a fitted effect of over 55% in size)
Summary of the method: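 Stably transfected HaCaT (KeratinoSens), 1,500/well. Test agents in DMSO were applied for 23 h, 37 C/5% CO2. CellTiter-Fluor was incubated 1 h before the fluorescence read.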

[2] = Nuclear factor erythroid 2-related factor 2/antioxidant responsive element (Nrf2/ARE) small molecule agonists: luciferase reporter gene qHTS assay in human keratinocytes (AID 1919969); note: nearly all actives have a fitted effect of over 35% in size; note: potency is the fitted concentration of half-maximal effect
[3] = target: Gonadotropin-releasing hormone receptor (Homo sapiens) (UniProt P30968); experiment: Human gonadotropin-releasing hormone receptor (GnRHR) small molecule agonists, calcium flux assay in GnRHR-HEK293 cells (AID 1920063); note: nearly all actives have a fitted effect of over 35% in size
Sequence of Gonadotropin-releasing hormone receptor (Homo sapiens) (P30968 whole entry, looked up): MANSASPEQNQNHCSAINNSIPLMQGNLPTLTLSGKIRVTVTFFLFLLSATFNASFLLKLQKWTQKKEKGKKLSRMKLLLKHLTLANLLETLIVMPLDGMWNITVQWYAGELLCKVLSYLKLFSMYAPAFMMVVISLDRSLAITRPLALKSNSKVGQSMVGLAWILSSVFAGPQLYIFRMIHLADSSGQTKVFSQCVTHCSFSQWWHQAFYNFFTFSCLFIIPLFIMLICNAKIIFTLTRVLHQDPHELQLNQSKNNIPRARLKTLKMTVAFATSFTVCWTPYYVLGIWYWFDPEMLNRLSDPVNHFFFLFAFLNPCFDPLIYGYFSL
Summary of the method: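 Stable human GnRHR HEK293 line. 18 h plating, then calcium dye for 1 h at 37 C. Agonist-mode compound addition from DMSO stocks; fluorescence monitored 3 min.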

[4] = target: KiSS-1 receptor (Homo sapiens) (UniProt Q969F8); experiment: Human kisspeptin (KISS1R) small molecule agonists, calcium flux assay in KISS1R-HEK293 cells (AID 1920064; active = well fitted curve in the direction sought with a large enough effect in the repeat runs; an effect the other way counts as inactive or inconclusive)
Sequence of KiSS-1 receptor (Homo sapiens) (Q969F8 whole entry, looked up): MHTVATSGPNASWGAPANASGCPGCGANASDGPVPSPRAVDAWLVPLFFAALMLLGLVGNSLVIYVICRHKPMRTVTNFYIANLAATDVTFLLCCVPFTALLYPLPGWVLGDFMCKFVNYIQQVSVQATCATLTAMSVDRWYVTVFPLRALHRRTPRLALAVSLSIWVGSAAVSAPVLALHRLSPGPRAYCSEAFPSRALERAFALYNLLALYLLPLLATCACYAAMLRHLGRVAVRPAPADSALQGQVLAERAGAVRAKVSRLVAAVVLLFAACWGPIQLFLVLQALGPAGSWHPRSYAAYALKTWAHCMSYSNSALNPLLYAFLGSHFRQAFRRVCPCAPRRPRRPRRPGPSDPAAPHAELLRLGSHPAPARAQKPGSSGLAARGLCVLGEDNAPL
Summary of the method: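 After overnight (18 h) culture at 37 C/5% CO2, human KISS1R-HEK293 cells received calcium dye for 1 h, then test compound; emission at 540 nm (excitation 480 nm) was tracked for 3 min.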

[5] = p53 small molecule agonists, cell-based qHTS assay with human liver microsomes (AID 1963577)
Summary of the method: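 Fluorescence of the beta-lactamase reporter in p53RE-bla cells, detected with LiveBLAzer substrate (2 h, room temperature, dark), served as the read-out after 16 h compound exposure at 37 C with human liver microsomes and NADPH, each 0.5 mg/mL final.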

[6] = p53 small molecule agonists, cell-based qHTS assay with rat liver microsomes (AID 1963578)
Summary of the method: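 Cells carrying a p53 response element–beta-lactamase reporter were plated and rested 5 h, then dosed with compound in DMSO plus rat liver microsomes and NADPH, each at 0.5 mg/mL final. After 16 h at 37 C, LiveBLAzer substrate was added for 2 h.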

[7] = p53 small molecule agonists, cell-based qHTS assay with human liver microsomes: qHTS cell viability counter screen (AID 1963579); note: nearly all actives have a fitted effect of over 45% in size
Summary of the method: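 Cytotoxicity counter screen: p53RE-bla, 4,000 cells/well; 5 h settle, 37 C/5% CO2; cpd + HLM 0.5 mg/mL + NADPH 0.5 mg/mL (final); 16 h, 37 C; CellTiter-Glo, 30 min RT, luminescence.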

[8] = p53 small molecule agonists, cell-based qHTS assay with rat liver microsomes: qHTS cell viability counter screen (AID 1963580); note: nearly all actives have a fitted effect of over 45% in size
Summary of the method: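 Cytotoxicity counter screen: intracellular ATP measured by CellTiter-Glo luminescence in the same wells as the beta-lactamase reporter read, on HCT-116 p53RE-bla cells exposed 16 h at 37 C to compounds with rat liver microsomes and NADPH, each 0.5 mg/mL final.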

[9] = p53 small molecule agonists, cell-based qHTS assay: qHTS cell viability counter screen (AID 1963581); note: nearly all actives have a fitted effect of over 45% in size
Summary of the method: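 qHTS counter screen: 16 h compound exposure at 37 C of p53RE-bla HCT-116 cells (4,000 per well, seeded 5 h prior), cell viability by ATP luminescence.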

[10] = p53 small molecule agonists, cell-based qHTS assay (AID 1963582; active = well fitted activation curve with a large enough effect in the signal ratio in the repeat runs, not every such curve was filed as active; the % refers to the signal ratio)
Summary of the method: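 Measured: fluorescence from cleaved LiveBLAzer substrate. System: p53RE-bla cells, 16 h compound treatment at 37 C, 2 h substrate step at room temperature.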

[11] = target: 5-hydroxytryptamine receptor 2A (Homo sapiens) (UniProt P28223); experiment: 5-hydroxytryptamine receptor 2A (HTR2A) small molecule agonists, cell-based qHTS assay (AID 1963587); note: nearly all actives have a fitted effect of over 30% in size
Sequence of 5-hydroxytryptamine receptor 2A (Homo sapiens) (P28223 whole entry, looked up): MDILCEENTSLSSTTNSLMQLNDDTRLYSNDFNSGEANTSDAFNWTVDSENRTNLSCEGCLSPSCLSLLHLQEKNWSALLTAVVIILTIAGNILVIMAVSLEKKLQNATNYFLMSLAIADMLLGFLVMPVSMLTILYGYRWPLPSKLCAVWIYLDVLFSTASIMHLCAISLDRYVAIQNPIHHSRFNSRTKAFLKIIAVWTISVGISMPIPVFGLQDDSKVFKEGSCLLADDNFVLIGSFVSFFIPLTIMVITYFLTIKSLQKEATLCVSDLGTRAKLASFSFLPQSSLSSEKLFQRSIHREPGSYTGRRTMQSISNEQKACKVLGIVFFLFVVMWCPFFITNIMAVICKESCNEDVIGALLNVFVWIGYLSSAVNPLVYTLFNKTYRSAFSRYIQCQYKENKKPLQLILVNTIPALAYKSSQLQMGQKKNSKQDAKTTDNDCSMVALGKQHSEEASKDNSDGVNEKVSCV
Summary of the method: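 CHO cells stably expressing human HTR2A, plated 18 h, loaded with calcium dye 1 h at 37 C. Agonist mode: compounds added and intracellular calcium fluorescence recorded kinetically for 2 min at 1 sec intervals.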

[12] = target: Muscarinic acetylcholine receptor M1 (Homo sapiens) (UniProt P11229); experiment: Cholinergic receptor muscarinic 1 (CHRM1) small molecule antagonists, cell-based qHTS assay (AID 1963588); note: nearly all actives have a fitted effect of over 40% in size
Sequence of Muscarinic acetylcholine receptor M1 (Homo sapiens) (P11229 whole entry, looked up): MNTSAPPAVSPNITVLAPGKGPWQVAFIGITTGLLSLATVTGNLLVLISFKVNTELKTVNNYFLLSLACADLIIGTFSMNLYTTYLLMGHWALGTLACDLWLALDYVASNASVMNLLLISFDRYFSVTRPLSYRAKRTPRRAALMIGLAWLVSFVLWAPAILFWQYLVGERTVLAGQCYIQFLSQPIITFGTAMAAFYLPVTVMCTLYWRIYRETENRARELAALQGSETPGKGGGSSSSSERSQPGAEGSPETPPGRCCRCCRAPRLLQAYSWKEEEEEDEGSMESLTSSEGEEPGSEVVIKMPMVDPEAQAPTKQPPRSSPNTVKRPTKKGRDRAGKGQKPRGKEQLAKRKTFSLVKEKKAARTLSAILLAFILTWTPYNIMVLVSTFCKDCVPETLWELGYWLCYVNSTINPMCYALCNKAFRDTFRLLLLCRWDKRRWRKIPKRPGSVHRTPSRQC
Summary of the method: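 Compounds were tested at 15 concentrations in three independent runs. Dye-loaded CHRM1-CHO cells were exposed 5 min at room temperature before stimulation by acetylcholine added at 50nM. Intracellular calcium was read kinetically on FDSS for 3 min.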

[13] = target: Muscarinic acetylcholine receptor M1 (Homo sapiens) (UniProt P11229); experiment: Cholinergic receptor muscarinic 1 (CHRM1) small molecule agonists, cell-based qHTS assay (AID 1963589); note: nearly all actives have a fitted effect of over 35% in size
Summary of the method: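 Kinetic fluorescence (1 s intervals) of calcium-sensitive dye in human M1 CHO cells after compound addition; cells pre-incubated 18 h at 37 C/5% CO2 and dye-loaded 1 h.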

[14] = cAMP Responsive Elements (CRE) small molecule antagonists, cell-based qHTS assay (AID 1963591; active = well fitted inhibition curve with a large enough effect in the signal ratio in the repeat runs, not every such curve was filed as active; the % refers to the signal ratio)
Summary of the method: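 Reporter line CRE-bla HEK 293T in dialyzed-FBS DMEM; cells preincubated 18 h, treated 3 h with compound plus NKH477 (0.25 uM final); LiveBLAzer FRET, 2 h RT.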

[15] = target: Beta-2 adrenergic receptor (Homo sapiens) (UniProt P07550); experiment: Adrenergic beta2 receptor (ADRB2) small molecule antagonists, cell-based qHTS assay (AID 1963592); note: series mostly up to about 92 µM; nearly all actives have a fitted effect of over 50% in size
Sequence of Beta-2 adrenergic receptor (Homo sapiens) (P07550 whole entry, looked up): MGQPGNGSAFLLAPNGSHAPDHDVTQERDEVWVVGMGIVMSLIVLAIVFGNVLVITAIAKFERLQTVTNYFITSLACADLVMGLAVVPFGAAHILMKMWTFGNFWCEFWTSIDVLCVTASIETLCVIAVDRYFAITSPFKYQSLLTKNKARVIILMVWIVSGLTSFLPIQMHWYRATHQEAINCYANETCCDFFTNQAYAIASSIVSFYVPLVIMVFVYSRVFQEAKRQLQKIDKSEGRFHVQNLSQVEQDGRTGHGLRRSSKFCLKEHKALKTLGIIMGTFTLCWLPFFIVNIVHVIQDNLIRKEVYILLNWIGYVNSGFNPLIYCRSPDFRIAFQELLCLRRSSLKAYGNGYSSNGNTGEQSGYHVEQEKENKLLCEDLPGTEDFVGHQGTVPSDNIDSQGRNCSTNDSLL
Summary of the method: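 Assay format: CHO-ADRB2 cells, 18-20hr seeding at 37C/5% CO2, then compound plus 1nM isoproterenol agonist mix for 0.5hr RT. Homogeneous time-resolved fluorescence cAMP detection after 1hr, expressed as 665/615 nm ratio.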

[16] = target: D(2) dopamine receptor (Homo sapiens) (UniProt P14416); experiment: Dopamine D2 receptor (DRD2) small molecule agonists, cell-based qHTS assay (AID 1963594); note: nearly all actives have a fitted effect of over 35% in size
Sequence of D(2) dopamine receptor (Homo sapiens) (P14416 whole entry, looked up): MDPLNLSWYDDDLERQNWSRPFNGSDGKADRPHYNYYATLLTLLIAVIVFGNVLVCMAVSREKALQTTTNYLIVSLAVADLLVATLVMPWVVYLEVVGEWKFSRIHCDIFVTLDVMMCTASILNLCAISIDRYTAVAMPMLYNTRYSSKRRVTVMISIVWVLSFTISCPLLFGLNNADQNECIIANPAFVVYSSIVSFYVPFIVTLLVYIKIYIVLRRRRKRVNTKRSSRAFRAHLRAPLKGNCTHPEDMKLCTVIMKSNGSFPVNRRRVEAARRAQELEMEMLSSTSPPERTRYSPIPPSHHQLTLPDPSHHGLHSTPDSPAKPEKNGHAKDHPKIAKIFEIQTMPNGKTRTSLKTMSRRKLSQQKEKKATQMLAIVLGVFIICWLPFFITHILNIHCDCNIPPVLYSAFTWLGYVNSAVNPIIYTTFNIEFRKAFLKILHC
Summary of the method: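 HEK293 cells stably expressing human DRD2, pre-treated with PDE inhibitor Ro20-1724 (0.1 mM final) and compound 10 min at room temperature, then stimulated with NKH477 (200nM […]) for 30 min. cAMP read by HTRF (665/620 nm).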

[17] = target: D(2) dopamine receptor (Homo sapiens) (UniProt P14416); experiment: Dopamine D2 receptor (DRD2) small molecule antagonists, cell-based qHTS assay (AID 1963595; active = well fitted inhibition curve with a large enough effect in the signal ratio in the repeat runs, with a control signal flat; the % refers to the signal ratio)
Summary of the method: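 DRD2-HEK293; 0.1 mM Ro20-1724; cpd 10 min RT; NKH477 200 nM + quinpirole 12 nM, 30 min RT; HTRF cAMP (cAMP-d2/anti-cAMP cryptate), 665/620 nm ratio after 1 h.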

[18] = cAMP Responsive Elements (CRE) small molecule agonists, cell-based qHTS assay (AID 1963590)
Summary of the method: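 Test agents in DMSO were incubated 3 h at 37 C/5% CO2 with CRE-bla HEK 293T cells seeded 18 h earlier; LiveBLAzer B/G FRET substrate was added and read after 2 h at room temperature.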

[19] = target: 5-hydroxytryptamine receptor 2A (Homo sapiens) (UniProt P28223); experiment: 5-hydroxytryptamine receptor 2A (HTR2A) small molecule antagonists, cell-based qHTS assay (AID 1963586); note: nearly all actives have a fitted effect of over 45% in size
Summary of the method: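 CHO cells stably expressing human HTR2A were plated for 18 h at 37 C, then loaded with calcium dye for 1 h. Compounds were preincubated 5 min at room temperature before DOI (4 nM solution) was added. Kinetic fluorescence was read for 3 min.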
% is set by controls: 0 for no effect and ±100 for the full control effect.

Cc1cc(O)c2c(c1)C(=O)c1cccc(O)c1C2=O
active: Potency [2] 8.43 µM
inactive: Potency [1] | Potency [3] | outcome [4] | Potency [5] | Potency [6] | Potency [7] | Potency [8] | Potency [9] | Potency [10] | Potency [11] | Potency [12] | Potency [13] | Potency [14] | Potency [15] | Potency [16] | Potency [17]

CO[C@@H]1[C@@H](OC(N)=O)[C@@H](O)[C@H](Oc2ccc3c(O)c(NC(=O)c4ccc(O)c(CC=C(C)C)c4)c(=O)oc3c2C)OC1(C)C
inactive: Potency [1] | Potency [2] | Potency [3] | outcome [4] | Potency [5] | Potency [6] | Potency [7] | Potency [8] | Potency [9] | Potency [10] | Potency [11] | Potency [12] | Potency [13] | Potency [18] | Potency [14] | Potency [15] | Potency [16]

NC(Cc1ccc(Cl)cc1)C(=O)O (stereo not drawn)
inactive: activity change, negative = cytotoxicity [1] -10.3% [at 0.349 µM] | activity, positive = activation [2] -1.51% [at 0.349 µM] | activity change [3] -0.23% [at 0.217 µM, hits give high values] | activation [4] -1.07% [at 0.29 µM] | activation [5] 1.9% [at 0.249 µM] | activation [6] 0.185% [at 0.249 µM] | activity change, negative = cytotoxicity [7] -1.01% [at 0.249 µM] | activity change, negative = cytotoxicity [8] -0.306% [at 0.249 µM] | activity change, negative = cytotoxicity [9] 8.87% [at 0.249 µM] | activation [10] -0.216% [at 0.249 µM] | activity, negative = inhibition [19] -30.9% [at 0.233 µM] | activation [11] 0.604% [at 0.292 µM] | activity, negative = inhibition [12] 9.51% [at 0.232 µM] | activation [13] -0.299% [at 0.29 µM] | activation [18] -0.737% [at 0.349 µM] | activity change, negative = inhibition [14] 2.88% [at 0.349 µM] | activity change, negative = inhibition [15] -0.117% [at 0.349 µM] | activation [16] 0.127% [at 0.349 µM] | activity change, negative = inhibition [17] 0.383% [at 0.348 µM]
